PubChem BioAssay (EPA / NIEHS)
Calls of active or inactive are those of the source. Rule for the calls: active = hit-call score of the fitted dose curve at least 0.9, where 1 is the maximum; inactive = score below 0.9.

Each compound was assayed on NAD(P)H dehydrogenase [quinone] 1 (NQO1), NQO1 (gene 1728) (assay: LTEA_HepaRG_NQO1: Life Technologies and Expression Analysis (LTEA) Assay for NAD(P)H dehydrogenase [quinone] 1 (NQO1) using HepaRG (AID 2283526)). Conditions: mRNA level, 48 h; actives raise or lower the signal.
Method: LTEA_HepaRG is a cell based, multiplexed-readout assay that uses HepaRG, a human liver cell line, with measurements taken at 48 hours after chemical dosing on a 96-well plate.LTEA_HepaRG_NQO1 is one of 102 assay component(s) measured in the LTEA HepaRG cell culture assay. It is a marker of Diseases associated with NQO1 include Tardive Dyskinesia and Childhood Leukemia.Data from the assay component LTEA_HepaRG_NQO1 was analyzed into 1 endpoint. This assay endpoint, LTEA_HepaRG_NQO1, was analyzed with bidirectional fitting relative to DMSO as the negative control and baseline of activity. Using a type of inducible reporter, measures of mRNA induction for gain or loss-of-signal activity can be used to understand regulation of transcription factor activity. To generalize the intended target to other relatable targets, this assay endpoint is annotated to the oxidoreductase intended target family, where the subfamily is quinone-acceptor.
A total of 1060 chemcials from the ToxCast library were tested in eight-point concentration-response experiments. Cell culture and cytotoxicity assays were conducted at Thermo Fisher Scientific's Custom Services facility (Madison, WI). A single lot of human HepaRG cells (Thermo Fisher Scientific, Frederick, MD) was used for the cell culture experiments. 96-well format collagen type I coated plates of human HepaRG cells were prepared using established methods. Briefly, cryopreserved HepaRG cells were thawed, plated at a density of approximately 100,000 cells/well in HepaRG Thaw, Plate, and General Purpose media (HPRG770, Thermo Fisher Scientific), and incubated for 48 hours. 0.5% DMSO was selected as vehicle control to balance the requisite need of DMSO in HepaRG cultures to maintain differentiation (for example, baseline metabolism, proportions of hepatocytes vs. cholangiocytes), while enabling further hepatic receptor pathway activation (for example, PXR and CAR) in response to chemical exposure. 48 hours after plating, the culture medium was replaced with HepaRG Serum-Free Incudtion Media. Cells were exposed to each test chemical in duplicate and maintained in CO2 incubators for another 48 hours. Chemical plates were thawed to room temperature and 200x concentrations of treatment groups were prepared. 8-point conentration-reponse curves were made with the highest exposure at 100 uM, followed by half-log dilutions, all in 0.5% DMSO. Each test plate contained variouse controls, induction positive controls (1mM phenobarbital), cytotoxicity positive controls ([…] aflatoxin B1), vehicle controls (0.5% DMSO), and total lysis controls (0.5% DMSO). Cell morphology images were taken using an Essen IncuCyte FLR automated microscope, with six 96-well plates imaged in about 24 minutes. Images were captured and exported and JPEG files. Spent culture media was transfered to black-well plates for the LDH assay, and remaining media was sorted at -80 C for later use. Cells were treated with RLT buffer and frozen until shipped for gene expression analysis. Total RNA was isolated from the cell suspension in 75 uL of Buffer RLT (Qiagen, Germantown, MD 20874) by Quintiles/Expression Analysis (Durham, NC) using a custom isolation procedure. Total RNA from each plate well was transferred to a preamplification plate. Fluidigm's 96.96 Dynamic ArrayTM (Fluidigm, Amsterdam, the Netherlands) technology was used for gene expression analyses by quantitative reverse transcription polymerase chain reaction (qRT-PCR, performed by Quintiles/Expression Analysis, Durham, NC)89. Standard TaqManTM Assays (Applied Biosystems/ThermoFisher Scientific, Foster City, CA) were used to assess the expression of 93 genes selected based on their selectivity and sensitivity to important hepatic receptors known to be modulated by environmental chemicals; importance in human hepatocyte functionality; and hepatotoxicity. […]
In the case of `CC/C(=C\C(=N/O)C(N)=O)C(C)[N+](=O)[O-]` (stereo not given), the outcome was “inactive”. For `Cc1c(-c2cccnc2)c2ccccc2n1CCCCC(=O)O`, the outcome was “inactive”. `CC(=O)c1ccc2c(c1)[C@H](NC(=O)c1ccc(F)cc1)[C@@H](O)C(C)(C)O2` was tested, and the outcome was “inactive”. For `COCCOc1cc2cc(C(=O)NC3CCN(C(C)C)CC3)n(CC(=O)Nc3ccc(Cl)cn3)c2cn1`, the outcome was “inactive”. `CC[C@H]1CC[C@H](NCc2cc3c(cc2OC)[C@H]2C[C@H]2C(=O)N3C)[C@H](c2ccccc2)N1` was tested, and the outcome was “inactive”. `CCCCCCCCO` was tested, and the outcome was “inactive”. In the case of `O=c1[nH]c2ccc(S(=O)CCN3CCC(Cc4ccc(F)cc4)CC3)cc2o1` (stereo not given), the outcome was “inactive”. With `COC(=O)CC(=O)OC` the outcome was “inactive”. With `CCCCC(CC)COC(=O)c1ccc(C(=O)OCC(CC)CCCC)cc1` (stereo not given) the outcome was “inactive”. With `O=C(O)c1cc(N=Nc2ccc(S(=O)(=O)Nc3ccccn3)cc2)ccc1O` the outcome was “inactive”. `O=C(O)CCN(C1(C(=O)NO)CCCC1)S(=O)(=O)c1ccc(Oc2ccc(F)cc2)cc1` was tested, and the outcome was “inactive”. In the case of `Cn1c(=O)cc(Oc2ccc(F)cc2F)c2cnc(NCC(C)(C)O)nc21`, the outcome was “inactive”. `CC(C)CCCCCCOC(=O)c1ccc(C(=O)OCCCCCCC(C)C)c(C(=O)OCCCCCCC(C)C)c1` was tested, and the outcome was “inactive”. For `CCCC(=O)OCC`, the outcome was “inactive”. `Cc1[nH]cnc1C[C@H]1CCc2c(C)c3ccccc3n2C1=O` was tested, and the outcome was “inactive”. `CC[C@H]1OC(=O)[C@H](C)[C@@H](O[C@H]2C[C@@](C)(OC)[C@@H](O)[C@H](C)O2)[C@H](C)[C@@H](O[C@@H]2O[C@H](C)C[C@H](N(C)C)[C@H]2O)[C@](C)(O)C[C@@H](C)C(=O)[C@H](C)[C@@H](O)[C@]1(C)O` was tested, and the outcome was “inactive”. `CCN(C(=O)c1cc(C)cc(OC[C@H](C)Nc2ccncc2)c1)C(C)C` was tested, and the outcome was “inactive”. With `CC(=O)OC[C@H]1O[C@@](COC(C)=O)(O[C@H]2O[C@H](COC(C)=O)[C@@H](OC(C)=O)[C@H](OC(C)=O)[C@H]2OC(C)=O)[C@@H](OC(C)=O)[C@@H]1OC(C)=O` the outcome was “inactive”. In the case of `CCNc1ccccc1`, the outcome was “inactive”. `Nc1cccc(N)c1` was tested, and the outcome was “inactive”. In the case of `CC(C)=CCC/C(C)=C/CO`, the outcome was “inactive”. `CNS(=O)(=O)c1cc(C(=O)N2CCC(CCN3C4CCC3CC(n3c(C)nc5ccccc53)C4)(c3cccc(F)c3)CC2)c(Cl)cc1F` (stereo not given) was tested, and the outcome was “inactive”. For `Clc1nc(Cl)c(Cl)c(Cl)c1Cl`, the outcome was “inactive”. For `CC(C)=CCCC(C)=CC=O`, the outcome was “inactive”. `Cc1ccc(N)cc1O` was tested, and the outcome was “inactive”. In the case of `CCOC(=O)c1ccc(C2CCC(NC[C@H](O)COc3ccc(O)c(NS(C)(=O)=O)c3)CC2)cc1` (stereo not given in full), the outcome was “inactive”. `CCOc1cccc(-n2cc(C(=O)N3CCN(c4cc(C(=O)O)c5ccccc5c4)CC3)nc2-c2ccc(C)cc2)c1` was tested, and the AC50 was 78.4 µM (active). In the case of `CCOC(=O)CC(CC(=O)OCC)(OC(C)=O)C(=O)OCC`, the outcome was “inactive”. With `Oc1ccc2c(c1)-c1ccccc1C2` the outcome was “inactive”. For `COc1ccc2sc(C(=O)Nc3nnn[nH]3)c(OC(C)C)c2c1`, the outcome was “inactive”. For `CCOCCOCCOCCO`, the outcome was “inactive”. `C=CCCCCCCCCC(=O)O` was tested, and the outcome was “inactive”. With `CN(C)c1ccc(N=NS(=O)(=O)O)cc1` the outcome was “inactive”. With `O=P(OC(CCl)CCl)(OC(CCl)CCl)OC(CCl)CCl` the outcome was “inactive”. For `C[C@](N)(Cc1ccc(O)c(O)c1)C(=O)O`, the outcome was “inactive”. With `C1N2CN3CN1CN(C2)C3` the outcome was “inactive”. `On1ccccc1=S` was tested, and the outcome was “inactive”. For `CC(C)CCCCCCCOC(=O)CCCCC(=O)OCCCCCCCC(C)C`, the outcome was “inactive”. With `Cc1ccc(S(=O)(=O)O)cc1C` the outcome was “inactive”. For `CC[C@H](C)C(=O)O[C@H]1C[C@@H](C)C=C2C=C[C@H](C)[C@H](CC[C@@H]3C[C@@H](O)CC(=O)O3)[C@H]21`, the outcome was “inactive”.
